Most compounds without a hit are left out; they make up all but 2.6% or so of the library.
SmPrx2 inh – Schistosoma Mansoni Peroxiredoxins (Prx2) | Schistosoma mansoni peroxiredoxin 2 (Prx2) | S. mansoni Prx2 activity coupled to TGR/GSH (TGR is thioredoxin glutathione reductase), NADPH fluorescence loss, qHTS | Potency, µM | 65,000 tested, 0.07% active | AID 448, 2006
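Enzyme mix: 100 uM NADPH, 25 nM TGR, 700 uM GSH, 50 nM Prx2 in 100 mM phosphate pH 7.4, 10 mM EDTA, 0.01% Tween-20. 15 min RT with compound; NADPH/GSH added, H2O2 starts reaction; NADPH fluorescence read 8 min.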
Anthrax LT inh – qHTS Assay for Anthrax Lethal Toxin Internalization; Cells, anthrax lethal toxin internalization, FRET ratio (460/530); Potency, µM (titrated, usually from 40 µM), inactives show top-dose activity change, negative = inhibition, hits mostly inhibitors; 70,000 tested, 0.67% active; AID 912, 2007; also: % is scaled to controls: 0 for no effect and ±100 for the full control effect; nearly all actives have a fitted effect of over 50% in size
AmpC inh det – Promiscuous and Specific Inhibitors of AmpC Beta-Lactamase (assay with detergent); P00811; purified AmpC, nitrocefin hydrolysis with detergent; Potency, µM (titrated, usually from 28.7 µM), for the others: at the top dose activity change, negative = inhibition; 71,000 tested, 0.09% active; AID 584, 2007; active = well fitted curve in the direction sought with a large enough effect; inconclusive = small, poorly fitted or top-dose-only effect; also: % is scaled to controls: 0 for no effect and ±100 for the full control effect
Target sequence (P00811 whole entry, looked up): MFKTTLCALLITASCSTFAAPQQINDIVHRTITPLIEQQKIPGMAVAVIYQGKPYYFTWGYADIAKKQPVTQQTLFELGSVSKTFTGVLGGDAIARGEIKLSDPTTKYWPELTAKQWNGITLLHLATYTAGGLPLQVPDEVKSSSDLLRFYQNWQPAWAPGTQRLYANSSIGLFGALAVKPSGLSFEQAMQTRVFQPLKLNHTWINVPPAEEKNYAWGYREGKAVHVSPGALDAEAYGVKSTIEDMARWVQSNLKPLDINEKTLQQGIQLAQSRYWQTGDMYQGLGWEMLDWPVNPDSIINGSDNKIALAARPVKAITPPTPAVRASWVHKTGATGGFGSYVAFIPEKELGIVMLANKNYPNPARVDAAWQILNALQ
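E. coli AmpC (5.3 nM) in 20 mM phosphate pH 7.0 with 0.01% Triton X-100, preincubated 15 min RT with compound; nitrocefin (2 uL of 800 uM stock) hydrolysis followed by 480 nm absorbance every 20 s over 4 min.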
AmpC inh no det – Promiscuous and Specific Inhibitors of AmpC Beta-Lactamase (assay without detergent). AmpC nitrocefin hydrolysis, absorbance 480 nm, no detergent. Potency, µM (titrated, usually from 28.7 µM), for the others: at the top dose activity change, negative = inhibition. 71,000 tested, 1.8% active. AID 585, 2007; also: % of control where 0% means no effect
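Enzyme, pH 7.0 phosphate. Compound titrations were pre-incubated with AmpC for 15 min at room temperature before nitrocefin (stock 800 uM) addition; product formation was recorded at 480 nm every 20 s for 4 min.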
The depositor's hits bear a star; i = inactive; ? = inconclusive; · = no result shown; ! = not confirmed by another sample; [ ] = dose if it differs, or a comment. Unless noted, calls follow the shape of the full dose curve. Potency is read from the fitted curve at half-maximal effect.

SMILES	SmPrx2 inh	Anthrax LT inh	AmpC inh det	AmpC inh no det
c1ccc(CC2CCN(c3nc4ccccc4n4nnnc34)CC2)cc1	>57	-8%	12%	13µM*
Cc1ccc(Cn2ccc(NC(=O)c3cc(CC(C)C)on3)n2)cc1	>57	?	8%	4µM*[single pt active]
CCN1CCN(CCNC(=O)C2CCCN(Cc3nc(-c4cccc(Cl)c4)oc3C)C2)CC1 (stereo not given)	>57	4µM*	12%	82%
CN1CCc2cc3c(cc2[C@@H]1[C@H]1OC(=O)c2c1ccc1c2OCO1)OCO3	>57	?	-3%	40%
COc1cccc(-n2c(Cc3cc(=O)[nH]c(=O)[nH]3)nnc2SCC(=O)N2CCCCCC2)c1	>57	-8%	14%	4µM*[single pt active]
CC(C)Oc1ccc2c(=O)c3cc(C(=O)O)ccc3oc2c1	>57	?	-3%	4%
O=C1C[C@H]2OCCC=C3CN4CC[C@@]56c7ccccc7N1[C@@H]5[C@H]2[C@H]3C[C@@H]46	>57	?	3%	-9%
O=C(CCCn1c(=O)[nH]c2ccccc2c1=O)NC1CCCCCC1	>57	-4%	3%	13%
CC[C@]1(O)C[C@H]2CN(CCc3c([nH]c4ccccc34)[C@](C(=O)OC)(c3cc4c(cc3OC)N(C=O)[C@H]3[C@@](O)(C(=O)OC)[C@H](OC(C)=O)[C@@]5(CC)C=CCN6CC[C@]43[C@H]65)C2)C1	>26	?	-1%	161%
O=C(NCCN1CCOCC1)c1cc(-c2ccc(Cl)cc2)on1	>57	?	10%	33%
CCOc1ccc(C2CC(c3cccc(C)c3)n3nc(N)nc3N2)cc1 (stereo not given)	>57	7%	10%	31%
CCOCCCNC(=O)c1cc2c(-c3ccc(Cl)cc3)nn(C)c2s1	>57	-10%	8%	130%
COc1ccc(NC(=O)CCCC2=NS(=O)(=O)c3ccccc3N2)cc1	>57	5%	13%	4µM*[single pt active]
O=C1c2ccccc2C(O)N1Cc1ccc2c(c1)OCO2 (stereo not given)	>57	-5%	13%	4µM*[single pt active]
Cn1cnnc1SCC(=O)Nc1sc2c(c1C(N)=O)CCC2	>57	?	-8%	10µM*
O=C(c1ccco1)N1CCN(c2nc3ccccc3n3nnnc23)CC1	>57	-4%	21%	40%
Cc1oc(-c2ccccc2F)nc1CS(=O)CC(=O)NCc1cccs1 (stereo not given)	>57	0%	10%	4µM*[single pt active]
CCCOC(=O)C1C2C=CC3(CN(c4ccc(Cl)c(F)c4)C(=O)C13)O2 (stereo not given)	>57	-15%	13%	?
COc1ccc2c(c1)CCc1c(C(=O)NCc3ccc(F)cc3)noc1-2	>57	?	10%	4µM*[single pt active]
CCn1c(NC(=O)c2cccc(Cn3cc(Cl)cn3)c2)nc2ccccc21	>57	1%	19%	4µM*[single pt active]
CC1=C/C(=C(/c2ccc(O)c(C)c2)c2ccccc2C(=O)O)C=CC1=O	>57	-15%[8 µM]	-5%[5.75 µM]	-10%[5.75 µM]
CN(C)CCNC(=O)c1ccc(CS(=O)(=O)c2c(Cl)cccc2Cl)o1	>57	-22%	4%	10%
[C-]#[N+]/C(C#N)=C\c1cc(C(C)(C)C)c(O)c(C(C)(C)C)c1	·	0.1µM*	·	·
Nc1ccc(N(S(=O)(=O)c2ccccc2)S(=O)(=O)c2ccccc2)c(Cl)c1	>57	-17%[8 µM]	-3%[5.75 µM]	-12%[5.75 µM]
Nc1ccc(N2CCCCC2)cc1N1CCCCC1	>57	0%	5%	13%
SMILES	SmPrx2 inh	Anthrax LT inh	AmpC inh det	AmpC inh no det
N=c1sc2ccccc2n1CCS (tested in a mixture with another compound)	>57	2%[8 µM]	-3%[5.75 µM]	-4%[5.75 µM]
Cc1cccc(CNc2ncnc3ccc(-c4cccc(C#N)c4)cc23)c1	>57	?	-5%	-5%
CCC(Cl)CC(Cl)C(Cl)C(Cl)C(Cl)C(C)Cl (stereo not given)	·	2.5µM*	13%	-18%
Cc1ccc2oc(=O)c3cc(C(=O)N4CCN(c5ncccn5)CC4)sc3c2c1	>57	-16%	11%	4µM*[single pt active]
O=C(NCCc1c[nH]c2ccccc12)c1ccc(S(=O)(=O)NCc2ccco2)cc1	>57	-28%	-4%	16µM*
CN1c2cc3c(cc2N=C(c2ccc(C(=O)O)cc2)c2ccccc21)C(C)(C)CCC3(C)C	·	10µM*	·	·
C=C1C=C(Br)C2(OCCCO2)[C@H]2OC12 (stereo not given in full)	·	-5%[1.6 µM]	·	·
O=C1CCC(=O)N1c1cccc(-c2nc3ccccc3o2)c1	>57	1%	12%	4µM*[single pt active]
COCCCNC(=O)c1cc2c(=O)n(C)c3ccccc3c2n1C	>57	13%	9%	4µM*[single pt active]
CCN(CC)CCCNC(=O)CC1Oc2ccc(C)cc2NC1=O (stereo not given)	>57	5%	13%	4µM*[single pt active]
COc1cccc(Cn2nnc(C(=O)NCc3ccc(F)cc3)c2N)c1	>57	-12%	13%	4µM*[single pt active]
COC(=O)c1nnn(Cc2ccccc2)c1N	>57	7%	-1%	-2%
c1ccc2c(N3CCCCC3)nc(N3CCCC3)nc2c1	>57	10µM*	-5%	22%
CCN(CCCCOC(=O)c1ccc(OC)c(OC)c1)[C@@H](C)Cc1ccc(OC)cc1	>57	-1%[3.58 µM]	0%[12.8 µM]	13%[12.8 µM]
N#Cc1nc(-c2ccccc2F)oc1NCc1cccc2c1OCO2	>57	11%	-4%	13%
O=C(Nc1ccc2c(c1)OCCO2)C1CCCN(S(=O)(=O)c2cccnc2)C1 (stereo not given)	>57	?	12%	4µM*[single pt active]
Cc1ccc(N2C(=O)c3ccccc3C2Nc2ccccc2F)nc1 (stereo not given)	>57	?	10%	4µM*[single pt active]
O=C(CC1SC2=NCCN2C1=O)Nc1ccc(Br)cc1 (stereo not given)	>57	?	-2%	8%
CN(C)[C@@H]1C(=O)C(C(N)=O)=C(O)[C@]2(O)C(=O)C3=C(O)c4c(O)cccc4[C@@](C)(O)[C@@H]3C[C@@H]12	>57	?	-3%	-3%
CCOC(=O)c1c(NC(=O)CSc2nnc(-c3ccccc3)n2CC)sc(C(C)=O)c1C	·	-10%	-2%	60%
O=C(Nc1cc(Cl)ccc1Cl)c1noc2c1CCCC2	>57	-16%	11%	4µM*[single pt active]

Source: PubChem BioAssay
